The entries come from a sample that favours hits as a whole.
ERK EGF inh: qHTS Assay for Inhibitors of the ERK Signaling Pathway using a Homogeneous Screening Assay; Stimulation with EGF; HEK293-V1b, EGF-stimulated phospho-ERK AlphaScreen; Potency, µM (series often up to 11.5 µM), without a hit: top-dose activity change, negative = inhibition, actives largely listed as inhibitors; 0.41% of 130,000 active; AID 1454, 2008; active means well fitted inhibition curve with a large enough effect;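 further: plate controls were stimulated vehicle wells for no effect and unstimulated vehicle basal for full effect; nearly all actives have a fitted effect of over 55% in size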
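Readout: AlphaScreen signal for phosphorylated ERK in lysed HEK293 cells stably expressing V1b. Stimulus 25 nM EGF, 5 min, following 30 min compound exposure. Data scaled to DMSO basal and full EGF activation.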
* marks the source's active call; other numbers are inactive results; ! = not confirmed by another sample; [ ] = dose if it differs, or a comment. Potency means the concentration at half of the fitted maximal effect.

SMILES | ERK EGF inh
Nc1ncnc2c1c(I)cn2C1OC(CO)C(O)C1O (configuration not stated) | 15%
Oc1c(CN2CCOCC2)cc2c(c1-c1c(O)c(CN3CCOCC3)cc3c1CCCC3)CCCC2 | -15%
CCN1/C(=N\N)c2cccc3cccc1c23 | 13µM*
O=C(CN1CCN(c2ccc(C(F)(F)F)cn2)CC1)Nc1ccc2c(c1)OCO2 | 2%[57.5 µM]
CCC(C)(C)c1ccc(OCCCC[n+]2cccc(C)c2C)c(C(C)(C)CC)c1 | 32µM*
CCNc1ccc(C(=O)OCC(=O)NC(C)c2ccccc2)cc1[N+](=O)[O-] (configuration not stated) | 3%
CCC(Oc1ccc2c(=O)c(-c3ccccc3OC)coc2c1)C(=O)OCc1ccccc1 (configuration not stated) | 7%
COC(=O)c1ccccc1C[C@]1(C(=O)OC)C=C[C@H](C)[C@@H](c2ccccc2)N1C(=O)C(F)(F)F | 0%
Cc1cc2ccccn2c1C(=O)Nc1ccccc1 | -6%
CCOC(=O)C1=C(N)Oc2cc(O)ccc2C1c1ccc([N+](=O)[O-])cc1 (configuration not stated) | 18µM*
Cc1[nH]c(N=Nc2ccccc2)nc1N=Nc1ccccc1 | 22µM*
CC1(C)C(=O)Nc2ccccc2N1C(=O)CSc1nc(-c2ccccc2)cs1 | 10%
COc1cccc2c1CCC1=CC(=O)CC[C@@]12C | 5%
CN(C)CCOC(c1ccccc1)c1ccccc1 | 14µM*!
CN(C)CCOC(c1ccccc1)c1ccccc1 (tested in a mixture with another compound) | 14%[57.5 µM]
CCOc1ccccc1/C=C/C(=O)c1ccc(Cl)cc1 | -9%
Nc1c(S(=O)(=O)O)cc(Nc2ccc(Nc3nc(Cl)nc(Nc4ccc(S(=O)(=O)O)cc4)n3)c(S(=O)(=O)O)c2)c2c1C(=O)c1ccccc1C2=O | 25µM*
CCCCCCN(C(=O)CCCCCN1C(=O)NC(C2CC2)C(C(=O)OCc2ccccc2)=C1C)C(C(=O)NCCCC)c1ccc(OCC(=O)OC)c(C(=O)OC)c1 (configuration not stated) | -5%
CC1CCCC(C)N1/N=C/C=C/c1ccccc1[N+](=O)[O-] (configuration not stated) | 20µM*
Cc1cccc(NC2=C/C(=N/S(=O)(=O)c3cccs3)c3ccccc3C2=O)c1 | 8%
COC(=O)[C@H](COC(C)(C)C)NC(=O)O[C@@H]1C(=O)c2ccc(OC)cc2O[C@H]1c1cccc(C(F)(F)F)c1 | -19%
Cc1cccc(CNc2nc(-c3ccccc3CN(C)C)nc3ccccc23)c1 | 20%
CC1=CC(=Nc2c(C)n(C)n(-c3ccccc3)c2=O)C=C(C)C1=O | 1%
O=C1Nc2ccccc2S/C1=C/c1cccs1 | -1%[57.5 µM]
O=C(c1ccncc1)N1CCC2(CCCN(c3cccc(-c4ccccc4)c3)C2)CC1 | 0%
SMILES | ERK EGF inh
C/C(=N\Nc1ccc(S(=O)(=O)Nc2ccccc2)cc1[N+](=O)[O-])c1ccncc1 | -4%
O=C(Nc1ccccc1)N1CCC2(CC1)CCN(C(=O)c1cnccn1)CC2 | 13%
O=S(=O)(Nc1ncnc2sc3c(c12)CCC3)c1cc(F)ccc1F | -12%[57.5 µM]
O=C(O)CN1C(=O)/C(=C/C=C/c2ccccc2)SC1=S | 0%
Cc1ccc(S(=O)(=O)NC(=O)O[C@@H]2C(=O)c3cc(Br)ccc3O[C@H]2c2ccc3c(c2)OCO3)cc1 | 5%
c1cncc(CNc2ncnc3sc4c(c23)CCC4)c1 | -14%[57.5 µM]
O=[N+]([O-])c1ccc(O)c(Nc2ncnc3ccc(Br)cc23)c1 | 25µM*
COC(=O)CCC(=O)OC1(C)C(=O)C=C2C=C(CCCNC(=O)OC(C)(C)C)OC=C2C1=O (configuration not stated) | -6%
COC(=O)[C@@H]1C[C@H]1[C@@H](NC(C)=O)c1ccccc1 | 13%
CC(OC(=O)C1CCCCC1)c1nc2ccccc2[nH]1 (configuration not stated) | -6%
C=C[C@](C)(O)CCC1C(=C)CC(O)C2C(C)(C)CCCC12C (some centres not stated) | 15%
O=C(O)C(c1ccccc1)N1C(=O)/C(=C/c2cccs2)SC1=S (configuration not stated) | 5%[57.5 µM]
Cc1ccccc1Nc1oc(-c2ccccc2)nc1-c1cccs1 | 0%
COC(=O)[C@@]1(C)CCC[C@@]2(C)c3ccc(O)c(C(C)C)c3CCC21 (some centres not stated) | 22µM*
O=C1C(Nc2ccccc2)=C/C(=N/S(=O)(=O)c2cccs2)c2ccccc21 | 14µM*
COc1cccc([C@@H]2Oc3ccc(Br)cc3C[C@H]2OC(=O)NS(=O)(=O)c2ccc(C)cc2)c1 | -5%
COC(=O)[C@@]1(Cc2ccc(OC)cc2)[C@@H]2C(=CC(=O)[C@H]2CC(=O)C(=O)N(C)C)CN1C(=O)c1ccccc1 | 0%
COC(CNC(=O)c1cccnc1)OC | 1%
COc1ccc(-c2nc(C#N)c(NCCc3ccccc3)o2)cc1 | 28µM*
O=C(Nc1cccc(F)c1)N1CC[C@@]2(CCCN(C(=O)c3csnn3)C2)C1 | -8%
CCCn1c(-c2ccc(F)cc2)nc2c(NCCCN(C)C)nc(C)nc21 | -3%
CN(C)CCCN(C(=O)c1ccc2c(c1)CCCC2)c1nc2ccc(Cl)cc2s1 | 20µM*
Cn1cccc1C(=O)N1CCC2(CC1)CCN(c1ccccn1)CC2 | 25%
CCN1C(=O)CS/C1=N\S(=O)(=O)c1ccc(Cl)cc1 | 13%
COc1ccc(-c2nn(-c3ccccc3)cc2/C=N/NC(=S)NC(C)C)cc1OC | -7%
SMILES | ERK EGF inh
O=C(Oc1ccccc1)C1O[C@@H]1c1ccccc1 (some centres not stated) | -5%
Cc1ccc(NC2=C/C(=N\S(=O)(=O)c3cccs3)c3ccccc3C2=O)c(C)c1 | 13µM*
Cc1cc(C(=O)Nc2ccc(C)c(S(=O)(=O)N3CCOCC3)c2)c(C)o1 | -7%
CC(=O)N1CCC2(CC1)CCN(c1cccc(-c3ccccc3)c1)CC2 | 1%
CC(=O)CC(C)(C)S(=O)(=O)c1ccc(Oc2ccc(S(=O)(=O)C(C)(C)CC(C)=O)cc2)cc1 | -9%
COC(=O)/C(=C\C(=O)c1ccc([N+](=O)[O-])cc1)Nc1ccc(OC)cc1 | 13µM*
COC(=O)/C(Cc1cc(Br)c(OC)c(Br)c1O)=N/O | -3%
COc1ccc(Nc2oc(-c3ccc(OC)cc3)nc2C#N)cc1 | -3%[57.5 µM]
COCCNC(=O)c1cc(OC)c(OC)cc1[N+](=O)[O-] | -11%
CCC(=O)NCCc1cc2ccc(C)c(C)c2[nH]c1=O | 3%
OC(COc1ccc(CNCCc2ccc(C(F)(F)F)cc2)cc1)CN1CCCCC1 (configuration not stated) | -3%
CCCCC[C@H](O)/C=C/C=C\C/C=C\C/C=C\CCCC(=O)O | -11%
CCCn1c(C)nc2c(NCC(C)(C)CN(C)C)nc(C)nc21 | 12%
O=C(NCCN1C(=O)S/C(=C\c2cccs2)C1=O)[C@H](Cc1ccccc1)N1C(=O)c2ccccc2C1=O | -3%
COc1ccc2c(c1)O[C@@H](c1ccc3c(c1)OCO3)[C@H](OC(=O)NS(=O)(=O)c1ccc(C)cc1)C2=O | -4%
CN1C=CC=C/C1=C1/SC(=S)N(Cc2ccccc2)C1=O | 23%
COc1cc(/C=N/Nc2cc(C)nc(NS(=O)(=O)c3ccc(C)cc3)n2)ccc1O | -2%
CN(C)CCCO[C@H]1C([C@H](O)CO)O[C@@H]2OC(C)(C)O[C@@H]21 (some centres not stated) | -6%
CC(C)C(=O)NC(=S)Nc1ccccc1N1CCN(C(=O)c2ccccc2)CC1 | -4%

Assay outcomes as filed in PubChem BioAssay.
